Source: PubChem BioAssay (NCATS)
“And” between values parts separate entries of the source, which are not always exact repeats. Identical values can stand only once. Records with an inconclusive call do not appear. The source made the active and inactive calls. Unless noted, calls come from the whole dose curve; as a rule, active = well fitted curve in the direction sought with a large enough effect; inconclusive = small, poorly fitted or top-dose-only effect, or another doubt; inactive = no such curve, though single readings can be large; an effect the other way counts as inactive or inconclusive.

Tests used:
[1] = qHTS for compounds that reverse cellular toxicity of Amyloid beta (A-beta) peptide in yeast: LOPAC Validation Assay (AID 720559);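 note: plate controls were DMSO for no effect and equimolar ferric chloride plus clioquinol rescue for full effect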
Method in brief: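 Rescue of A-beta toxicity was scored as yeast growth by 600 nm absorbance after 48 hr at 30 C with compound. Normalization used DMSO (negative) and equimolar ferric chloride plus clioquinol (positive).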

[2] = qHTS for Activators of Parkin Expression: LOPAC Validation Assay (FLuc Reporter) (AID 720573;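 note: 0% = DMSO and 100% = positive control compounds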)
Method in brief: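 FLuc signal from Parkin-promoter coincidence reporter neuronal cells, normalized to DMSO and positive control (100%). Cells (1,500/well) pre-incubated 24 h, then exposed to LOPAC compounds in 7-point dose response for 24 h at 37 C, 5% CO2.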

[3] = biological target: T1, Hexokinase-4 (Homo sapiens) + Glucokinase regulatory protein (Homo sapiens) (UniProt P35557+Q14397); test: qHTS assay for inhibitors of recombinant human GCK-GKRP interaction: Diaphorase-coupled assay (AID 743205)
Method in brief: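 A kinetic fluorescence read (Ex 525/Em 590 nm, every minute for 30 minutes) tracked resorufin from a G6PDH-diaphorase coupled GCK reaction. It contained 10 nM GST-GCK, 10 nM FLAG-GKRP, 5 mM glucose, 0.4 mM ATP in Hepes pH 7.6. Normalized to with/without-enzyme DMSO controls.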

[4] = biological target: T1, Hexokinase-4 (Homo sapiens) + Glucokinase regulatory protein (Homo sapiens); test: qHTS assay for inhibitors of recombinant human GCK-GKRP interaction: ADP-Glo assay (AID 743206);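 note: plate controls were DMSO plus enzyme for no effect and no enzyme for full effect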
Method in brief: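 GST-GCK and FLAG-GKRP (15 nM each in the dispensed mix, with 2 uM S6P) react with 0.4 mM ATP and 5 mM glucose (final) in Hepes pH 7.6 for 60 min at room temperature. ADP is measured by ADP-Glo luminescence.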

[5] = biological target: T1, Hexokinase-4 (Homo sapiens) + Glucokinase regulatory protein (Homo sapiens); test: qHTS assay for inhibitors of recombinant human GCK-GKRP interaction: HTRF assay (AID 743207); note: potency is the fitted concentration of half-maximal effect
Method in brief: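 After 60 min equilibration at room temperature with anti-FLAG XL665 and anti-GST antibodies, FRET ratio (665/615 nm, excitation 320 nm) was read. Proteins: GST-GCK and FLAG-GKRP, each 5 nM, plus 2 uM S6P, pH 7.1 buffer; GCK-free wells define minimum signal.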

[6] = qHTS Assay for Identifying Gametocytocidal Compounds (AID 743244); note: potency is the fitted concentration of half-maximal effect;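 for max response: % is set by controls: 0 for no effect and ±100 for the full control effect; actives lower the fluorescent signal which means gametocytes are killed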; conditions: P. falciparum 3D7 stage III-V gametocytes, alamarBlue, 72 h; max response: stronger effect = lower value
Method in brief: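 Using 20,000 stage III–V 3D7 gametocytes per well, compounds were incubated 72 h under 37 °C/5% CO2. Viability was then assessed by 24 h alamarBlue reduction, measured fluorometrically at 525/598 nm.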

[7] = qHTS assay for measurement of the activity of small molecule inhibitors on Zika virus induced Caspase-3 activity in human iPSC derived neural progenitor cells (hNPCs) (AID 1224857); note: % of control where 0% means no effect; nearly all actives have a fitted effect of over 65% in size
Method in brief: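 After overnight (16–20 h) culture at 350 cells/well, hNPCs get compound, then ZIKV 2 FFU/cell one hour later. Six hours on, Caspase-Glo 3/7 is added and luminescence measured.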

[8] = qHTS for Activators of Parkin Expression: LOPAC Validation Assay (NLuc Reporter) (AID 720572;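 note: 0% = DMSO and 100% = positive control compound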)
Method in brief: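 Neuronal line stably carrying a FLuc/NLuc coincidence reporter under the Parkin promoter, seeded 24 h, then dosed in 7-point series for 24 h at 37 C. NLuc luminescence read after FLuc; normalized to DMSO and positive control (100%).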

[9] = qHTS profiling for inhibitors of Plasmodium falciparum (3D7) proliferation (AID 743322; call rule not given here;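 note: infected erythrocytes exposed to compound for 72 h before lysis; 100% = DMSO vehicle wells and 0% = 0.29 µM artemisinin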); conditions: P. falciparum 3D7 proliferation; at 28.7 µM (top of the series) unless noted
Method in brief: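 Erythrocytes infected with P. falciparum (0.3% parasitemia, 2.5% hematocrit) incubated with compounds 72 h at 37 C, 5% CO2. Lysis with saponin/Triton buffer containing SYBR Green I, overnight at room temperature in the dark; DNA fluorescence (485/535 nm) normalised to 0.29 uM artemisinin and DMSO.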

[10] = qHTS profiling for inhibitors of Plasmodium falciparum (DD2) proliferation (AID 743323; call rule not given here); conditions: lower = more inhibition; at 28.7 µM (top of the series) unless noted
Method in brief: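 P. falciparum Dd2-infected erythrocytes (0.3% parasitemia, 2.5% hematocrit) exposed 72 h at 37 C, 5% CO2. Lysis with SYBR Green, overnight at room temperature, fluorescence 485/535 nm; normalized to 0.29 uM artemisinin and DMSO.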

[11] = qHTS profiling for inhibitors of Plasmodium falciparum (HB3) proliferation (AID 743324); conditions: Plasmodium falciparum HB3 blood-stage proliferation; at 28.7 µM (top of the series);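 note: 100% = DMSO vehicle wells and 0% = artemisinin-treated control wells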
Method in brief: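 P. falciparum HB3 grown in erythrocytes (0.3% parasitemia, 2.5% hematocrit final) with compound for 72 h at 37 C, 5% CO2. Parasite DNA detected by SYBR Green after saponin/triton lysis overnight; normalized to 0.29 uM artemisinin and DMSO.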

[12] = qHTS assay for small molecule agonists of the antioxidant response element (ARE) signaling pathway measured by Nrf2-dependant transcriptional activity (AID 720636; active = well fitted curve in the direction sought with a large enough effect in the repeat runs; an effect the other way counts as inactive or inconclusive;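 note: HepG2 cells with an ARE-driven luciferase reporter; % of control where 0% means no effect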)
Method in brief: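 Reporter gene assay, HepG2 ARE-luc: 16 hr compound, 37 C, 5% CO2; read-out luciferase luminescence.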

[13] = qHTS assay for small molecule agonists of the antioxidant response element (ARE) signaling pathway measured by Nrf2-dependant transcriptional activity - cell viability counter screen (AID 720653; active = well fitted curve in the direction sought with a large enough effect in the repeat runs; an effect the other way counts as inactive or inconclusive; note: % is set by controls: 0 for no effect and ±100 for the full control effect); conditions: ARE-bla HepG2 viability, CellTiter-Glo ATP luminescence, 16 h; max response: stronger effect = lower value
Method in brief: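 ARE-bla HepG2 cells (2,000/well) rested 5 hrs at 37C/5% CO2, then exposed to compounds in DMSO for 16 hrs. Viability was read in the same wells as intracellular ATP by luminescence, 30 min at room temperature after reagent addition.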

[14] = qHTS assay for cell viability of HEK293 cells (AID 743288); conditions: ATP luminescence (CellTiter-Glo), 18 h; max response: stronger effect = lower value; note: nearly all actives have a fitted effect of over 50% in size; note: potency is the fitted concentration of half-maximal effect; for max response: % is set by controls: 0 for no effect and ±100 for the full control effect
Method in brief: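 Total intracellular ATP, measured with a luciferase-coupled reagent, indicates the number of viable HEK293 cells. Exposure to test chemicals lasts 18 h at 37 C in 1,536-well format at 2,000 cells/well.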

[15] = qHTS assay for cell viability of the p53RE-bla HCT-116 cell line (AID 743292); note: % is set by controls: 0 for no effect and ±100 for the full control effect; nearly all actives have a fitted effect of over 55% in size
Method in brief: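 Readout: CellTiter-Glo luminescence after 30 min RT. Treatment: compounds in DMSO, 16 h, 37 C. Cells: CellSensor p53RE-bla HCT-116, 4,000/well, preincubated 5 h.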

T1 sequence (P35557 whole entry, looked up): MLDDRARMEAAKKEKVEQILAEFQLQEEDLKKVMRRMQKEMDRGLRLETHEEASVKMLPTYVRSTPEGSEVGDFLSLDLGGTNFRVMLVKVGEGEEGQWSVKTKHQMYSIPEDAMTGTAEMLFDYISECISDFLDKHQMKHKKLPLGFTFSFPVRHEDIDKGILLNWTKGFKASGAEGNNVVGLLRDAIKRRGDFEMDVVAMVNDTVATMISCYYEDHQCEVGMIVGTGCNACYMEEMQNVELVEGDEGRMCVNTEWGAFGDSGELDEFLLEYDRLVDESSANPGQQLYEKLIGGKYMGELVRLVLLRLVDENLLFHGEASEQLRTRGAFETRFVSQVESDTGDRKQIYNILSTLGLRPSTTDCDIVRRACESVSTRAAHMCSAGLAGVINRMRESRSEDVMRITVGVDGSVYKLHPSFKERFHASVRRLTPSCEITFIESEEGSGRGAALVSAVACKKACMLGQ
T1 sequence (Q14397 whole entry, looked up): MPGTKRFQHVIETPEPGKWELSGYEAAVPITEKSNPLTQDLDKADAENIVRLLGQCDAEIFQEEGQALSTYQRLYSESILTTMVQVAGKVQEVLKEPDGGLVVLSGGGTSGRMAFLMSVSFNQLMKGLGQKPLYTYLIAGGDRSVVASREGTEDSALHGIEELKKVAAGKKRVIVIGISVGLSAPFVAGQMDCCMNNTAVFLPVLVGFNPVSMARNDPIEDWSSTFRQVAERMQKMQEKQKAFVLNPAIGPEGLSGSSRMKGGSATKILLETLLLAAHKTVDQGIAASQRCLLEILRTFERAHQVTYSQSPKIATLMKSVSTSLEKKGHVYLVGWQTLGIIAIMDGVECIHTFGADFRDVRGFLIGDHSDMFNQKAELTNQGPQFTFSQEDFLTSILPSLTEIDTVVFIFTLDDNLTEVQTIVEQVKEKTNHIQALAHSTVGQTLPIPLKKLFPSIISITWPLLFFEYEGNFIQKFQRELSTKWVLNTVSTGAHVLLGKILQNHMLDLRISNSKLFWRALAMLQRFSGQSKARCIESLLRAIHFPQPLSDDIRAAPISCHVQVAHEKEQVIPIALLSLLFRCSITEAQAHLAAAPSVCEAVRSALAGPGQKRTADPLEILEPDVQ

CCCCCCCC/C=C\CCCCCCCC(=O)NCc1ccc(O)c(OC)c1
inactive: outcome [1] | outcome [2] | outcome [3] | outcome [4] | Potency [5] | max response [6] 0.654% and 9.43% | outcome [7]

Cc1ccc(=O)n(-c2ccccc2)c1
inactive: Potency [8] | outcome [2] | outcome [3] | outcome [4] | Potency [5] | max response [6] 6.86% and 22.4% | outcome [7]

COc1ccc2c(c1OC)C(=O)O[C@@H]2[C@H]1c2c(cc3c(c2OC)OCO3)CCN1C
inactive: outcome [1] | outcome [2] | outcome [3] | outcome [4] | Potency [5] | max response [6] -4.58% and 10.4% | outcome [7]

CNC1(C)C2CCC(C2)C1(C)C (stereo not drawn)
inactive: outcome [1] | Potency [8] | outcome [2] | outcome [3] | outcome [4] | Potency [5] | max response [6] 12.1% and 8.7% | outcome [7]

Cc1nc2sccn2c(=O)c1CCN1CCC(=C(c2ccc(F)cc2)c2ccc(F)cc2)CC1
inactive: Potency [8] | outcome [2] | outcome [3] | outcome [4] | Potency [5] | max response [6] -7.25% and 26.8% | outcome [7]

COC(=O)C1=C(C)NC(C)=C(C(=O)OC(C)(C)CN(C)CCC(c2ccccc2)c2ccccc2)C1c1cccc([N+](=O)[O-])c1 (stereo not drawn)
inactive: outcome [1] | Potency [8] | outcome [2] | outcome [3] | outcome [4] | Potency [5] | max response [6] 7.33% and 12.6% | outcome [7]

CN(C)[C@@H]1C(=O)C(C(N)=O)=C(O)[C@@]2(O)C(=O)C3=C(O)c4c(O)ccc(Cl)c4[C@@H](O)[C@H]3C[C@@H]12
active: Potency [5] 12.6 µM
inactive: Potency [8] | outcome [2] | outcome [3] | outcome [4] | max response [6] -7.62% and 22.4% | outcome [7]

OC(CCN1CCCCC1)(c1ccccc1)C1CCCCC1 (stereo not drawn)
inactive: Potency [8] | outcome [2] | outcome [3] | outcome [4] | Potency [5] | max response [6] -12% and 9.84% | outcome [7]

C#CCN(C)CCCOc1ccc(Cl)cc1Cl
inactive: outcome [1] | Potency [8] | outcome [3] | outcome [4] | Potency [5] | max response [6] -2.39% and 17.1% | outcome [7]

Nc1c2c(nc3ccccc13)CCCC2O (stereo not drawn)
inactive: outcome [1] | Potency [8] | outcome [2] | outcome [3] | outcome [4] | Potency [5] | max response [6] -3.49% and -6.56% | outcome [7]

CNCCC(Oc1ccccc1OC)c1ccccc1 (stereo not drawn)
inactive: outcome [1] | Potency [8] | outcome [2] | outcome [3] | outcome [4] | Potency [5] | max response [6] 19.3% | outcome [7]
104%: remaining parasite growth % (stronger effect = lower value) [9]
91.8%: remaining proliferation (% of control), lower = more inhibition [11]
48%: activity, percent of control [10]

COCC(=O)O[C@]1(CCN(C)CCCc2nc3ccccc3[nH]2)CCc2cc(F)ccc2[C@@H]1C(C)C
active: Potency [6] 2.64 µM and 1.41 µM
inactive: outcome [1] | Potency [8] | outcome [2] | outcome [3] | outcome [4] | Potency [5] | outcome [7]
-2.7%: remaining parasite growth % (stronger effect = lower value) [9]
-0.639%: activity, percent of control [10]
-1.39%: remaining proliferation (% of control), lower = more inhibition [11]

COC(=O)[C@H]1[C@H]2C[C@@H]3c4[nH]c5cc(OC)ccc5c4CCN3C[C@H]2C[C@@H](OC(=O)c2cc(OC)c(OC)c(OC)c2)[C@@H]1OC
active: Potency [14] 39.8 µM
inactive: Potency [8] | outcome [2] | outcome [12] | max response [13] -16.7% and -9.72% | outcome [3] | outcome [4] | Potency [5] | outcome [15] | outcome [7]

CCCCNc1c(C(=O)OCC)c(C)nc2c1cnn2CC
inactive: Potency [8] | outcome [2] | outcome [3] | outcome [4] | Potency [5] | max response [6] -2.63% and 24% | outcome [7]

O=C(O)CN(CCN(CC(=O)O)CC(=O)O)CCN(CC(=O)O)CC(=O)O
inactive: Potency [8] | outcome [2] | outcome [3] | outcome [4] | Potency [5] | max response [6] 13% and 27.1% | outcome [7]

CCn1ccnc1CC1COc2ccccc2O1 (stereo not drawn)
inactive: Potency [8] | outcome [2] | outcome [3] | outcome [4] | Potency [5] | max response [6] 13.9% and 11.7% | outcome [7]

NC(N)=N/N=C/c1c(Cl)cccc1Cl
inactive: Potency [8] | outcome [2] | outcome [3] | outcome [4] | Potency [5] | outcome [7]

C[C@]12C=CC(=O)C=C1CC[C@H]1[C@@H]3C[C@@H](O)[C@](O)(C(=O)CO)[C@@]3(C)C[C@H](O)[C@@]12F
inactive: Potency [8] | outcome [2] | outcome [12] | max response [13] -0.0511% | outcome [3] | outcome [4] | Potency [5] | max response [6] 20.4% and -3.94% | max response [14] -7.12% | outcome [15] | outcome [7]
